IL-1B inflam inh: qHTS for Inhibitors of Inflammasome Signaling: IL-1-beta AlphaLISA Primary Screen | THP-1 LPS/ATP IL-1B secretion, AlphaLISA, 16 h; active compounds read low | activity change, % at 57.5 µM | 360,000 tested, 4.7% active; in the data active = activity change below about -50%; inconclusive = mostly about -30% to -49%
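Secreted IL-1B measured by AlphaLISA bead assay after 16 h compound exposure of THP-1 cells; compounds (final up to 57.5 uM) added 1 h before LPS (250 ng/mL) and ATP (1.25 mM) stimulation; lower signal means less secretion.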
ALOX12 inh: Primary qHTS assay for inhibitors of human arachidonate 12S-lipoxygenase (ALOX12): Round 2; 580,000 tested, 1.1% active; AID 1671190, 2021; purified 12hLO, xylenol orange hydroperoxide absorbance; Potency, µM (doses to about 108 µM), most hits filed as inhibitors; Polyunsaturated fatty acid lipoxygenase ALOX12 (Homo sapiens), P18054
Target sequence (P18054 whole entry, looked up): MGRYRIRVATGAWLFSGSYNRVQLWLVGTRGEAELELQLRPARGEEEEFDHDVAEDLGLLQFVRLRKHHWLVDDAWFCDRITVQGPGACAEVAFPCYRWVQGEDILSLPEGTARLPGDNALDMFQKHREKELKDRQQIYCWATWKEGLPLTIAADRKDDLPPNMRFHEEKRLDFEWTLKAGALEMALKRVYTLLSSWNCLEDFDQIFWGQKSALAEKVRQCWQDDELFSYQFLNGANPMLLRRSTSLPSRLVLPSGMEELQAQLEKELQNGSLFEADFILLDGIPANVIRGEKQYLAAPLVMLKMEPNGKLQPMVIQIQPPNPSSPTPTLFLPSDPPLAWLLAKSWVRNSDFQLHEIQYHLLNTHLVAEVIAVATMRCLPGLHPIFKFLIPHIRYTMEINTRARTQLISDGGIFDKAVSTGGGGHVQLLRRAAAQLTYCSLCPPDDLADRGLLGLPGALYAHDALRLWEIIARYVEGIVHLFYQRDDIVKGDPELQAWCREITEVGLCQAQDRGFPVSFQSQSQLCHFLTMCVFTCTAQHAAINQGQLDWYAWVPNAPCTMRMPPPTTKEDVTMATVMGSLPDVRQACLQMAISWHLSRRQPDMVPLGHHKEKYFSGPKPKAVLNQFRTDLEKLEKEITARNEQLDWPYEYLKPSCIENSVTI
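Purified human 12hLO at 150 nM in 25 mM Hepes, 0.01% Triton X-100, pH 7.0, preincubated 15 min at room temperature with compound. Reaction started with 40 uM arachidonic acid, 30 min at room temperature. Hydroperoxide measured by Fe-xylenol orange, 573/405 nm absorbance ratio.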
HT1080-NT tox: qHTS for induction of synthetic lethality in tumor cells producing 2HG: qHTS for the HT-1080-NT fibrosarcoma cell line. HT-1080-NT fibrosarcoma viability, CellTiter-Glo ATP luminescence, 48 h. Potency, µM (doses to about 46.1 µM), usual class: cytotoxic. 360,000 tested, 1.6% active. AID 686970, 2013;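 note: NT is the 2HG producing partner of a matched IDH1 knockdown line; nearly all actives have a fitted effect of over 55% in size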
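750 cells/well, RPMI + 5% FBS; 2 h settle, compound pin-transfer, 48 h at 37 degrees C. CellTiter-Glo 10 min RT, luminescence. Normalized to DMSO and media-only wells.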
DT40 TDP1 no CPT: qHTS for Inhibitors of human tyrosyl-DNA phosphodiesterase 1 (TDP1): qHTS in cells in absence of CPT; AID 686978, 2013; Potency, µM (doses to about 46.2 µM), actives largely listed as inhibitors; 420,000 tested, 15% active; DT40 Tdp1-/- hTDP1 cells, no CPT, ATP luminescence, 48 h; note: nearly all actives have a fitted effect of over 55% in size
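Camptothecin absent (DMSO only). Human TDP1-complemented DT40 knockout cells, 400 cells/well, 37 °C for minimum 48 hr; ATP measured via CellTiter-Glo, 30 min dark incubation, luminescence.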
HT1080 IDH1KD tx: qHTS for induction of synthetic lethality in tumor cells producing 2HG: qHTS for the HT-1080-IDH1KD cell line. HT-1080 IDH1 knockdown viability, ATP luminescence, 48 h. Potency, µM (titrated, usually from 46.1 µM), actives largely listed as cytotoxic. 360,000 tested, 2% active
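In this qHTS, HT-1080 cells depleted of IDH1 are exposed for 48 h at 37 °C to compound titrations. Toxicity is scored from CellTiter-Glo luminescence, with DMSO as full viability and medium alone as none.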
TDP1 cell CPT: qHTS for Inhibitors of human tyrosyl-DNA phosphodiesterase 1 (TDP1): qHTS in cells in presence of CPT. chicken DT40 Tdp1-/-;hTDP1 cells + 20 nM CPT, ATP luminescence, 48 h. Potency, µM (doses to about 46.2 µM), hits mostly inhibitors. 420,000 tested, 12% active. AID 686979, 2013; note: nearly all actives have a fitted effect of over 55% in size
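Chicken DT40 Tdp1-/- cells stably complemented with human TDP1 were seeded at 400 cells/well in medium containing 20 nM camptothecin, exposed to pin-transferred compounds, and grown at 37 °C for at least 48 hr. Viability was read as ATP luminescence.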
A number is an active result; n = inactive; u = inconclusive; x = no result shown; ! = not active in a repeat; [ ] = dose if it differs, or a comment. This is one part of a sample in which hits are shown more often than they occur. Unless noted, calls come from the whole dose curve; as a rule, active = well fitted curve in the direction sought with a large enough effect; inconclusive = small, poorly fitted or top-dose-only effect, or another doubt; inactive = no such curve, though single readings can be large; an effect the other way counts as inactive or inconclusive.

SMILES	IL-1B inflam inh	ALOX12 inh	HT1080-NT tox	DT40 TDP1 no CPT	HT1080 IDH1KD tx	TDP1 cell CPT
CCOC(=O)Cc1cc(=O)n2[nH]cc(-c3cccc(Br)c3)c2n1	n	n	n	23µM	u	u
O=S(=O)(Cc1ccccc1)C(CCCc1ccccc1)S(=O)(=O)Cc1ccccc1	n	n	n	21µM	n	23µM
CCC(=O)N1CCC2(CC1)c1[nH]c3ccc(OC)cc3c1CCN2C	x	n	x	x	x	x
Cc1ccc(CNC(=O)c2cccc(Nc3nc4ccccc4n4nnnc34)c2)cc1	x	n	x	10µM	x	21µM
CN1CC2(CCN(C(=O)c3ccccc3C3CCNC3)CC2)CC1=O (stereo unspecified)	x	n	x	x	x	x
CC1CCC2(CC1)NC(=S)N(c1ccccc1)N2 (stereo unspecified)	n	u	u	n	18µM	n
CCSc1oc(-c2ccc(C)cc2)nc1S(=O)(=O)c1ccccc1	x	31.6µM	x	x	x	x
CCOc1ccc(CC(=NCCc2ccccc2)C2=C(O)CC(C)(C)CC2=O)cc1OCC	-66	n	n	16µM	n	15µM
COc1ccc(CCCNC(=O)C2CCC(=O)N(CC3CCCCC3)C2)cc1 (stereo unspecified)	n	n	n	18µM	n	16µM
Cc1ccccc1C(OCCN(C)C)c1ccccc1 (stereo unspecified)	n	u	n	u	n	23µM!
COc1ccc(NS(=O)(=O)c2ccc(NC(=S)NCC3CCCO3)cc2)cc1 (stereo unspecified)	n	n	n	u	n	15µM
O=C1c2ccccc2N2C(=O)c3ccccc3C2N1Cc1ccco1 (stereo unspecified)	u	x	n	18µM	n	23µM
Cc1ccc(C)c(Cn2c(=O)n(CCCCC(=O)NCc3ccc4c(c3)OCO4)c(=O)c3ccccc32)c1	x	n	x	u	x	u
CCN(CC)c1ccc(C=Nc2ccccc2)c(O)c1	n	u	n	u	n	u
C/C=C/c1ccc(OCC(=O)Nc2ccncc2)c(OC)c1	n	n	n	u	n	18.4µM
CCc1ccccc1NC(=O)CSc1nc2n[nH]c(C)c2c(=N)n1-c1cccc(OC)c1	n	n	n	23µM	u	16µM
O=C(O)C1CCCC[C@H]1C(=O)Nc1ncc([N+](=O)[O-])s1 (stereo partly specified)	n	n	n	n	n	n
CC1CN(S(=O)(=O)c2ccc(NC(=O)c3cc(-c4ccccc4O)n[nH]3)cc2)CC(C)O1 (stereo unspecified)	-51	u	u	u	u	21µM
COc1ccc(CN2CCC([C@@H]3CNC[C@H]3CO)CC2)cc1Cn1ccnc1	x	n	x	x	x	x
O=C1COc2cc(C(=O)NC3CC(c4nnc(CO)n4C4CC4)C3)ccc2N1 (stereo unspecified)	x	n	x	x	x	x
CC(C)c1ccc(C2=NC(c3ccncc3)=Nc3ccc(F)cc3N2)cc1	x	u	x	u	x	23µM
Cc1ccc(CN2CCC(CNC(=O)Nc3cn(CC(C)C)c(=O)c4ccccc34)C2)cc1 (stereo unspecified)	x	44.7µM	x	x	x	x
COc1ccc(C(=O)NCCNc2nc3c(C)cccc3cc2C#N)cc1	u	u	n	20.6µM	n	u
COC(=O)c1c(NC(=O)Cc2ccccc2)sc2c1CC(C)(C)NC2(C)C	u	n	n	u	n	u
CNC(=O)c1cccc(NC(=O)c2ccccc2OCc2ccccc2)c1	n	n	n	u	n	u
SMILES	IL-1B inflam inh	ALOX12 inh	HT1080-NT tox	DT40 TDP1 no CPT	HT1080 IDH1KD tx	TDP1 cell CPT
Cc1ccc(C(=O)Nc2nc(-c3ccccn3)cs2)cc1S(=O)(=O)N1CCOCC1	n	n	18µM	0.73µM	4.6µM	1.3µM
COC[C@@H]1CN(c2cnccn2)C[C@H]1C(=O)N1CCc2ccccc2C1	x	n	x	x	x	x
CCN(Cc1ccc(OC)cc1)c1ccc(-c2nc(-c3ccncc3)no2)cc1[N+](=O)[O-]	x	n	x	u	x	u
COc1ccc(Cl)cc1C(=O)N1CCc2nc3cc(-c4ccccc4)[nH]n3c(=O)c2C1	x	n	x	x	x	x
CS(=O)(=O)Nc1ccccc1NS(C)(=O)=O	-58	u	n	n	n	n
CN(CCO)C(=O)CNC(=O)C1CCCN(S(=O)(=O)c2ccc(Cl)cc2)C1 (stereo unspecified)	x	n	x	x	x	x
CCOC(=O)C1=C[C@@H](c2ccccc2)N(S(=O)(=O)c2ccc(C)cc2)[C@H]1c1ccc(OC)cc1	n	n	n	u	n	16.4µM
COC(=O)C1=C(C)N(C)C(=O)N(C)C1c1ccc(Br)cc1 (stereo unspecified)	x	n	x	x	x	x
COCCCn1c(-c2ccc(Cl)cc2)n[nH]c1=S	n	u	n	n	n	n
NC(=O)c1ccc(NC(=O)C2CCN(S(=O)(=O)c3ccc4c(c3)CCC4)CC2)cc1	x	n	x	x	x	x
Cc1ccc(S(=O)(=O)N2CCN(c3ccc([N+](=O)[O-])c(Sc4nncn4C)c3)CC2)cc1	n	n	n	u	n	u
CC(CCn1cccn1)NC(=O)c1csc2nc(-c3ccc(C(F)(F)F)cc3)cn12 (stereo unspecified)	x	n	x	x	x	x
O=C(c1ccc(Cl)cc1)C1CCN(Cc2ccccc2)CC1	n	u	n	u	n	u
CCOC(=O)c1nn(-c2ccccc2C)c(=O)c2c(N)scc12	n	u	n	u	n	u
COc1ccc([N+](=O)[O-])cc1NC(=O)C(C)OC(=O)Cn1[nH]c(=O)c2ccccc2c1=O (stereo unspecified)	n	n	n	n	n	n
O=c1[nH]cnc2nc(-c3ccccc3)c(-c3ccccc3)nc12	n	n	n	2.9µM	n	1.5µM
O=C(Cc1ccc(Cl)cc1)Nc1cccc(-c2nnc(-c3ccco3)o2)c1	n	n	u	u	u	u
N#Cc1ccc(CN2CCN(CC(=O)NCCc3ccc(Cl)cc3Cl)CC2)cc1	u	u	u	21µM	u	21µM
COc1ccc(Nc2ncnc3c2cnn3-c2cccc(C)c2)cc1OC	n	n	n	n	n	u
COc1ccc(Br)cc1COc1ccc(C(C)=O)cc1OC	x	n	x	x	x	x
